Reference: PubChem BioAssay (NCI)
The panel holds about 79,000 compounds, 15% with a hit somewhere; the sample as a whole holds those more often. Values without a mark were called inactive. Cut-off read from the data, not from the text of the source: active = growth inhibition above about 70%; inactive = the rest.

Test: NCI Yeast Anticancer Drug Screen. Data for the cln2 rad14 strain (AID 165);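 note: 0% = growth equal to vehicle treated cultures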
Details: S. cerevisiae cln2 rad14 strain, at 50.0 µM, hits give high values
In short: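 Each compound was tested on cln2 rad14 yeast. Inhibition of growth was calculated against vehicle-exposed controls.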

SMILES | growth inhibition [%]
Cc1ccc(S(=O)(=O)/N=C2\CCN(S(=O)(=O)c3ccccc3)N2S(=O)(=O)c2ccc(C)cc2)cc1 | 9.85
C=C1C(OC(C)=O)CC(OC(C)=O)C2(C)C(OC(C)=O)C(OC(C)=O)C3=C(C)C(OC(=O)/C=C/c4ccccc4)CC(C(OC(C)=O)C12)C3(C)C (stereo not given) | -4.75
CCN(CC)c1nc(Cl)nc(C(N)=O)c1N | -16.1
CO/N=C(\C(=O)N(C)n1cnnc1)c1csc(NC(c2ccccc2)(c2ccccc2)c2ccccc2)n1 | 25.1
CC(=O)NNC(=S)N/C=C(\C#N)C(=O)c1ccc2ccccc2c1 | -1.1
CCCCCCCCC(=O)c1ccc(N=Nc2ccc(OCC)cc2)cc1 | -8.55
CCC(CCCN)Nc1cc(OC)cc2c(C)ccnc12 (stereo not given) | -4.5
COc1ccc2cc(NC(=O)N/N=C\c3ccc(Cl)cc3)ccc2c1 | 4.4
CSc1ccc(NC(=O)Nc2cc(C)c(C)cc2C)cc1 | 21.4
CC1(C)C2CCC(=O)C1CC2 (stereo not given) | 12.7
C=C(Br)CN=CN(C)C | 1.35
CC12CCC(CC1)C2(C)C | -4.8
O=C(OC1CCCC1OC(=O)c1ccccc1)c1ccccc1 (stereo not given) | -5.3
ClCCCc1ccccc1C1=NCCc2ccccc21 | 3.25
Cc1cc(Cl)cc(C(=O)O)c1O | -12.7
CC(=O)n1cc2cc([N+](=O)[O-])ccc2n1 | -91.8
COc1ccc2ccc3c(c2c1)C(=O)C(CC(N)=O)C3 (stereo not given) | 0.4
CC1CCC2(CC1)CC(=O)N(N1CCCCC1)C2=O (stereo not given) | 17.1
NC(=S)N/N=C/c1ccc(Cl)cc1Cl | 28.3
O=C(O)c1ccc(C(=O)O)nc1 | -14.4

SMILES | growth inhibition [%]
CC(=O)/C=C/C=C\C=C/N=C(c1ccccc1)c1ccccc1 | 3
Cc1ccc(S(=O)(=O)OC(F)(F)C(F)(F)F)cc1 | -8.15
Cc1ccc(NC(=O)CC/C(CC(=O)C(C)(C)C)=N/NC(=O)C(N)=O)cc1C | 10.6
CN(C)c1ccc(N=Nc2cccc3ncccc23)cc1 | 31.1
COC(=O)c1ccc(SCCC(C)=O)cc1 | 9.9
CCSC(SCC)C(O)C(O)C(O)C(C)O (stereo not given) | -34.1
CC(=O)c1cccc(NC(=O)N(C)C2CCCCC2)c1 | -15.6
CCOC(=O)CC(=O)C(=O)NNC1=NCCCN1 | 14.2
COc1cc([C@@H]2OC(=O)C3C2C(=O)O[C@H]3c2ccc(O)c(OC)c2)ccc1O (stereo not given in full) | 17.4
Cc1csc(C)[n+]1CC(=O)c1ccccc1 | -20.2
COC1/C=C/OC2(C)Oc3c(C)c(O)c4c(O)c(c5c(nc(-c6ccco6)n5-c5ccccc5)c4c3C2=O)NC(=O)/C(C)=C\C=C\C(C)C(O)C(C)C(O)C(C)C(OC(C)=O)C1C (stereo not given) | 14.2
COc1cc(C=O)ccc1OC(=O)Nc1cc(Cl)ccc1C | 5.75
CCOC([O-])=N/C(=N/[n+]1ccc(C)cc1)c1ccccc1 | -16.1
Cc1ccc(S(=O)(=O)N/N=C(\c2nc3ccc([N+](=O)[O-])cc3[nH]c2=O)C(O)c2ccccc2Cl)cc1 (stereo not given) | 5.85
O=[N+]([O-])C1(CO)COC2(OC1)c1ccccc1-c1ccccc12 | 11.8
O=C1c2ccccc2-c2nc(/C=C/c3ccccc3)cc3c2c1nc1ccccc13 | 7
Clc1nc(-c2ccccc2)nc2ccccc12 | -29.6
CCOc1cc(C)c2cccc(C)c2n1 | 6.25
Cc1ncc([N+](=O)[O-])n1CCNC(=O)CCCn1cnc([N+](=O)[O-])n1 | -17.4
Cc1cc(OC(=O)c2ccccc2)cc(C)c1OC(=O)c1ccccc1 | -6.15
